Laboratory results reported in PubChem BioAssay (Tox21).
Records with an inconclusive call do not appear. The source made the active and inactive calls. Unless noted, calls come from the whole dose curve.

Experiments:
[1] = Nuclear factor erythroid 2-related factor 2/antioxidant responsive element (Nrf2/ARE) small molecule agonists: qHTS cell viability counter screen in human keratinocytes (AID 1919968; active = well fitted curve in the direction sought with a large enough effect in the repeat runs; an effect the other way counts as inactive or inconclusive; note: nearly all actives have a fitted effect of over 55% in size)
Procedure, shortened: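 CellTiter-Fluor fluorescence, read 1 h after reagent, gave viability in the same wells as the ARE-luciferase assay. KeratinoSens cells (1,500/well) had 23 h compound exposure at 37 C/5% CO2 following 5 h plating.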

[2] = Nuclear factor erythroid 2-related factor 2/antioxidant responsive element (Nrf2/ARE) small molecule agonists: luciferase reporter gene qHTS assay in human keratinocytes (AID 1919969); note: nearly all actives have a fitted effect of over 35% in size
[3] = target: KiSS-1 receptor (Homo sapiens) (UniProt Q969F8); assay: Human kisspeptin (KISS1R) small molecule agonists, calcium flux assay in KISS1R-HEK293 cells (AID 1920064; active = well fitted curve in the direction sought with a large enough effect in the repeat runs; an effect the other way counts as inactive or inconclusive)
Sequence of KiSS-1 receptor (Homo sapiens) (Q969F8 whole entry, looked up): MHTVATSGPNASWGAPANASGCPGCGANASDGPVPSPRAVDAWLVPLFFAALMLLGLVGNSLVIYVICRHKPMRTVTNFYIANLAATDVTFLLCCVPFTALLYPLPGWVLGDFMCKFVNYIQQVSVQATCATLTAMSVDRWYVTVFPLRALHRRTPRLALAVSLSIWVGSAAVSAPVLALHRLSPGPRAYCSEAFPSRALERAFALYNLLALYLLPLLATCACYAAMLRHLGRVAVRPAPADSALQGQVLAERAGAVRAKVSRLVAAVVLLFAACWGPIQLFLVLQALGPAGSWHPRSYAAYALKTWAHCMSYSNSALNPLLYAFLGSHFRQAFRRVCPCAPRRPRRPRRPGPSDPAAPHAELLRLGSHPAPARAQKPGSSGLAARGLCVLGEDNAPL
Procedure, shortened: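 Agonist mode: intracellular calcium rise tracked at 1 s intervals over 3 min (480/540 nm) immediately after compound addition to dye-loaded KISS1R-HEK293 stable cells. Each compound tested at 15 concentrations in triplicate.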

[4] = p53 small molecule agonists, cell-based qHTS assay with human liver microsomes (AID 1963577)
Procedure, shortened: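 p53RE-bla reporter cells were pre-incubated 5 h at 37 C, then treated with compounds plus human liver microsomes (0.5 mg/mL final) and NADPH (0.5 mg/mL final) for 16 h at 37 C. Beta-lactamase activity was read by LiveBLAzer fluorescence after 2 h at room temperature.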

[5] = p53 small molecule agonists, cell-based qHTS assay with rat liver microsomes (AID 1963578)
Procedure, shortened: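 p53RE-bla cells were exposed to compounds together with rat liver microsomes (0.5 mg/mL final) and NADPH (0.5 mg/mL final) for 16 h at 37 C, then read by LiveBLAzer beta-lactamase fluorescence after 2 h at room temperature.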

[6] = p53 small molecule agonists, cell-based qHTS assay with human liver microsomes: qHTS cell viability counter screen (AID 1963579); note: nearly all actives have a fitted effect of over 45% in size
Procedure, shortened: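 p53RE-bla cells (4,000/well) were pre-incubated 5 h at 37 C, then given compounds in DMSO plus human liver microsomes (0.5 mg/mL final) and NADPH (0.5 mg/mL final) for 16 h at 37 C. Viability was read by CellTiter-Glo luminescence.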

[7] = p53 small molecule agonists, cell-based qHTS assay with rat liver microsomes: qHTS cell viability counter screen (AID 1963580); note: nearly all actives have a fitted effect of over 45% in size
Procedure, shortened: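 After the beta-lactamase ratio was read, CellTiter-Glo was added to the same wells and luminescence measured at 30 min; cells had been treated 16 h at 37 C with compounds, rat liver microsomes and NADPH (0.5 mg/mL final each).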

[8] = p53 small molecule agonists, cell-based qHTS assay (AID 1963582; active = well fitted activation curve with a large enough effect in the signal ratio in the repeat runs, not every such curve was filed as active; the % refers to the signal ratio)
Procedure, shortened: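 Read-out is beta-lactamase FRET fluorescence after 2 h at room temperature with LiveBLAzer B/G substrate. p53 response element-bla cells were treated 16 h at 37 C with compounds in DMSO, added 5 h after seeding.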

[9] = target: 5-hydroxytryptamine receptor 2A (Homo sapiens) (UniProt P28223); assay: 5-hydroxytryptamine receptor 2A (HTR2A) small molecule antagonists, cell-based qHTS assay (AID 1963586); note: nearly all actives have a fitted effect of over 45% in size
Sequence of 5-hydroxytryptamine receptor 2A (Homo sapiens) (P28223 whole entry, looked up): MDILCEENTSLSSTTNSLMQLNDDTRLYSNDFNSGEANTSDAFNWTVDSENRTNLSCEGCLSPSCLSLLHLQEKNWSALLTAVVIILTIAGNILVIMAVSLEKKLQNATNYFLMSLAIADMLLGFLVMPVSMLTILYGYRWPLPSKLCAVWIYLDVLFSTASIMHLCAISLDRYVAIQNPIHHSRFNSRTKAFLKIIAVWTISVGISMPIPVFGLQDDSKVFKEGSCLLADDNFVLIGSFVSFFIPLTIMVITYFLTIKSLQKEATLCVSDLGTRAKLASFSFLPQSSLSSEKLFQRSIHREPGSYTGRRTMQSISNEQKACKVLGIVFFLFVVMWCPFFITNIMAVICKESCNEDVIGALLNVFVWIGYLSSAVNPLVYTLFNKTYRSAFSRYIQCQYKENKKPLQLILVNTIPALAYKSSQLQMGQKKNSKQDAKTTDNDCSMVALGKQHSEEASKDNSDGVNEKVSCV
Procedure, shortened: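 CHO cells stably expressing human HTR2A were plated for 18 h at 37 C, then loaded with calcium dye for 1 h. Compounds were preincubated 5 min at room temperature before DOI (4 nM solution) was added. Kinetic fluorescence was read for 3 min.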

[10] = target: 5-hydroxytryptamine receptor 2A (Homo sapiens) (UniProt P28223); assay: 5-hydroxytryptamine receptor 2A (HTR2A) small molecule agonists, cell-based qHTS assay (AID 1963587); note: nearly all actives have a fitted effect of over 30% in size
Procedure, shortened: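 CHO cells stably expressing human HTR2A, plated 18 h, loaded with calcium dye 1 h at 37 C. Agonist mode: compounds added and intracellular calcium fluorescence recorded kinetically for 2 min at 1 sec intervals.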

[11] = target: Muscarinic acetylcholine receptor M1 (Homo sapiens) (UniProt P11229); assay: Cholinergic receptor muscarinic 1 (CHRM1) small molecule antagonists, cell-based qHTS assay (AID 1963588); note: potency is the fitted concentration of half-maximal effect; nearly all actives have a fitted effect of over 40% in size
Sequence of Muscarinic acetylcholine receptor M1 (Homo sapiens) (P11229 whole entry, looked up): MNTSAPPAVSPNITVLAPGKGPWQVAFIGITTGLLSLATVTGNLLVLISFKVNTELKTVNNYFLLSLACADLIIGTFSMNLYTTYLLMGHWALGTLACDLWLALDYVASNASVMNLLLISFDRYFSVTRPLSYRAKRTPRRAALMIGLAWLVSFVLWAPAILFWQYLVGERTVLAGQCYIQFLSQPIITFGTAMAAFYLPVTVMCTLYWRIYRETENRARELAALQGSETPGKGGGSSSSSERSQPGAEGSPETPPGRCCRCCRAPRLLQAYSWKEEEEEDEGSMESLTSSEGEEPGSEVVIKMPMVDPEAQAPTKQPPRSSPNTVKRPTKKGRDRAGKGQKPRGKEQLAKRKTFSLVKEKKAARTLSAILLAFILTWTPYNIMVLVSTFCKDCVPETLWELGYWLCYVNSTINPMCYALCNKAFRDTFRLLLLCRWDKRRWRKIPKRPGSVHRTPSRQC
Procedure, shortened: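 Compounds were tested at 15 concentrations in three independent runs. Dye-loaded CHRM1-CHO cells were exposed 5 min at room temperature before stimulation by acetylcholine added at 50nM. Intracellular calcium was read kinetically on FDSS for 3 min.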

[12] = target: Muscarinic acetylcholine receptor M1 (Homo sapiens) (UniProt P11229); assay: Cholinergic receptor muscarinic 1 (CHRM1) small molecule agonists, cell-based qHTS assay (AID 1963589); note: nearly all actives have a fitted effect of over 35% in size
Procedure, shortened: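 Agonist-mode calcium-flux screen: compounds at 15 concentrations, three independent runs, were pin-transferred onto dye-loaded human CHRM1-CHO cells. Fluorescence was then recorded kinetically every second over minutes.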

[13] = cAMP Responsive Elements (CRE) small molecule agonists, cell-based qHTS assay (AID 1963590)
Procedure, shortened: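 Agonist mode: compound added to CRE-bla HEK 293T cells (2,000/well, 18 h after plating) for 3 h at 37 C/5% CO2. Reporter activity detected via FRET beta-lactamase substrate, 2 h room-temperature loading.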

[14] = cAMP Responsive Elements (CRE) small molecule antagonists, cell-based qHTS assay (AID 1963591; active = well fitted inhibition curve with a large enough effect in the signal ratio in the repeat runs, not every such curve was filed as active; the % refers to the signal ratio)
Procedure, shortened: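 Antagonist mode: compounds are added alongside the adenylyl cyclase activator NKH477 (0.25 uM final) to CRE-bla HEK293T cells for 3 h. LiveBLAzer FRET substrate, 2 h at room temperature, reports bla expression.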

[15] = target: Beta-2 adrenergic receptor (Homo sapiens) (UniProt P07550); assay: Adrenergic beta2 receptor (ADRB2) small molecule antagonists, cell-based qHTS assay (AID 1963592); note: series mostly up to about 92 µM; nearly all actives have a fitted effect of over 50% in size
Sequence of Beta-2 adrenergic receptor (Homo sapiens) (P07550 whole entry, looked up): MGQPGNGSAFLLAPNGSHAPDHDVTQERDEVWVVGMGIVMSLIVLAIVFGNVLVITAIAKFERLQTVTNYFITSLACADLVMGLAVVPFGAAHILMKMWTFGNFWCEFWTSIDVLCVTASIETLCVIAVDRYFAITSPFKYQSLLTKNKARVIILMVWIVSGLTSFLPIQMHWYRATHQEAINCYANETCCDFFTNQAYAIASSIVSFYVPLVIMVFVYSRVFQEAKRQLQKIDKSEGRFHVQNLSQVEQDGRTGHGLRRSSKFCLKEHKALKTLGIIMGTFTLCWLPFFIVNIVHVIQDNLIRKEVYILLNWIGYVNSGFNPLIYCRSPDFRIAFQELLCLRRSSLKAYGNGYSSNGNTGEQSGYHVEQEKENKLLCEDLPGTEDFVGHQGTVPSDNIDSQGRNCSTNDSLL
Procedure, shortened: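 Assay format: CHO-ADRB2 cells, 18-20hr seeding at 37C/5% CO2, then compound plus 1nM isoproterenol agonist mix for 0.5hr RT. Homogeneous time-resolved fluorescence cAMP detection after 1hr, expressed as 665/615 nm ratio.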

[16] = target: D(2) dopamine receptor (Homo sapiens) (UniProt P14416); assay: Dopamine D2 receptor (DRD2) small molecule agonists, cell-based qHTS assay (AID 1963594); note: nearly all actives have a fitted effect of over 35% in size
Sequence of D(2) dopamine receptor (Homo sapiens) (P14416 whole entry, looked up): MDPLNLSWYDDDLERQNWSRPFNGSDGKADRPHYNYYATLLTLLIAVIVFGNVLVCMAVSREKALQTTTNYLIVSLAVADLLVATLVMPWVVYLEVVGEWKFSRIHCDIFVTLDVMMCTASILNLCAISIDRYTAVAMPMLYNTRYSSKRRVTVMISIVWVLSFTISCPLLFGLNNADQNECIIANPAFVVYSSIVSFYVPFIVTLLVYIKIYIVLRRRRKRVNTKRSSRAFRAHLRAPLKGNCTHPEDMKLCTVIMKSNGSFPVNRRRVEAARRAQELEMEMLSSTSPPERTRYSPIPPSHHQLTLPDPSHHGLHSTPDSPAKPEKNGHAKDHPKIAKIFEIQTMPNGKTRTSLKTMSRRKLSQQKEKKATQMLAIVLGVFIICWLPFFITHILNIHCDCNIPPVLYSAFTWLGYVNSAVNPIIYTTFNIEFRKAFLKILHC
Procedure, shortened: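 HEK293 cells stably expressing human DRD2, pre-treated with PDE inhibitor Ro20-1724 (0.1 mM final) and compound 10 min at room temperature, then stimulated with NKH477 (200nM […]) for 30 min. cAMP read by HTRF (665/620 nm).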

[17] = target: D(2) dopamine receptor (Homo sapiens) (UniProt P14416); assay: Dopamine D2 receptor (DRD2) small molecule antagonists, cell-based qHTS assay (AID 1963595; active = well fitted inhibition curve with a large enough effect in the signal ratio in the repeat runs, with a control signal flat; the % refers to the signal ratio)
Procedure, shortened: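 HTRF cAMP read-out at 665 and 620 nm emission (340 nm excitation). Antagonist mode: compounds were tested against 12 nM quinpirole in DRD2-HEK293 cells, with 200 nM NKH477 raising cAMP and 0.1 mM Ro20-1724 blocking its breakdown.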

[18] = G protein-coupled receptor (GPCR) small molecule agonists, calcium flux assay: HEK293 wild type cell line counter screen (AID 1920065)
Procedure, shortened: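 Calcium flux counter screen: compound added in agonist mode at 15 concentrations in triplicate to dye-loaded parental HEK293 cells. Fluorescence (480/540) read kinetically for 3 min; ATP served as positive control.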

[19] = p53 small molecule agonists, cell-based qHTS assay: qHTS cell viability counter screen (AID 1963581); note: nearly all actives have a fitted effect of over 45% in size
Procedure, shortened: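 Counter screen read by CellTiter-Glo luminescence (ATP content, 30 min at room temperature), run in the same wells as the beta-lactamase reporter read. HCT-116 p53RE-bla cells saw compounds for 16 h at 37 C.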

Measured: Potency

C[N+]12CCC(CC1)C(OC(=O)C(O)(c1ccccc1)c1ccccc1)C2 (stereo not drawn)
active: [11] 1.3 nM
not listed: [18] | [19]
inactive: all other assays above

NC1CCN(c2nc3c(cc2F)c(=O)c(C(=O)O)cn3-c2ccc(F)cc2F)C1 (stereo not drawn)
not listed: [6] | [9] | [10] | [11] | [12] | [13] | [14] | [15]
inactive: all other assays above
